According to PubChem BioAssay (EPA / NIEHS):
“And” between values parts separate entries of the source, which are not always exact repeats. Equal values may be shown once. Where a structure was tested more than once in an assay, its records may differ in their call. The source made the active and inactive calls. The calls were made as follows: active = hit-call score of the fitted dose curve at least 0.9, where 1 is the maximum; inactive = score below 0.9.

Columns and labels:
[1] = read-out: Interleukin-8 (IL8), CXCL8 (gene 3576); experiment: BSK_BF4T_IL8: BioMAP Diversity Plus: BF4T Assay for Interleukin-8 (IL8) Biomarker Activity (AID 2284263); conditions: primary human bronchial epithelial cells with fibroblasts
In short: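 Human bronchial epithelial cells with dermal fibroblasts co-culture; IL-8 measured by ELISA 24 hours after dosing, fitted vs DMSO. Cytotoxicity tracked in parallel cultures by SRB total-protein staining.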

[2] = read-out: Interleukin-1 alpha (IL1a), IL1A (gene 3552); experiment: BSK_BF4T_IL1a: BioMAP Diversity Plus: BF4T Assay for Interleukin-1 alpha (IL1a) Biomarker Activity (AID 2284264); conditions: primary human bronchial epithelial cells with fibroblasts
In short: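 Human bronchial epithelial cells co-cultured with dermal fibroblasts, dosed and read at 24 h. Secreted/surface IL-1α quantified by ELISA; gain-of-signal fitted relative to DMSO baseline. Parallel SRB total-protein staining tracked cytotoxicity.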

[3] = read-out: Decorin, DCN (gene 1634); experiment: BSK_MyoF_Decorin: BioMAP Diversity Plus: MyoF Assay for Decorin Biomarker Activity (AID 2284265); conditions: primary human lung fibroblasts
In short: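 In this multiplexed fibroblast system, secreted or surface decorin is detected by ELISA one day after dosing, with increases scored against the DMSO vehicle.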

[4] = read-out: KRT18 (gene 3875); experiment: BSK_BF4T_Keratin818: BioMAP Diversity Plus: BF4T Assay for Keratin 818 Biomarker Activity (AID 2284266); conditions: primary human bronchial epithelial cells with fibroblasts
In short: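 Co-culture of human bronchial epithelial cells and dermal fibroblasts, chemical exposure 24 h. Keratin 8/18 measured by ELISA; positive-direction fit vs DMSO. SRB total protein run in parallel cultures for cytotoxicity.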

[5] = BSK_MyoF_SRB: Viability Assessment in the BioMAP Diversity Plus: MyoF Assay (AID 2284267); conditions: primary human lung fibroblasts;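 also: total protein by SRB absorbance in parallel cultures as cytotoxicity measure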
In short: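 Cytotoxicity in primary human lung fibroblasts is gauged by SRB total-protein staining 24 h after dosing, with DMSO as the negative control.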

[6] = read-out: Matrix Metallopeptidase 1 (MMP1), MMP1 (gene 4312); experiment: BSK_MyoF_MMP1: BioMAP Diversity Plus: MyoF Assay for Matrix Metallopeptidase 1 (MMP1) Biomarker Activity (AID 2284268); conditions: primary human lung fibroblasts
In short: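 Fibroblasts from human lung receive compound for 24 h before ELISA quantitation of MMP1. DMSO serves as baseline, and the endpoint is fitted for signal gain.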

[7] = read-out: TIMP metallopeptidase inhibitor 1 (TIMP1), TIMP1 (gene 7076); experiment: BSK_MyoF_TIMP1: BioMAP Diversity Plus: MyoF Assay for TIMP metallopeptidase inhibitor 1 (TIMP1) Biomarker Activity (AID 2284269); conditions: primary human lung fibroblasts
In short: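 ELISA read-out of TIMP-1 from primary human lung fibroblast cultures 24 h after compound dosing; gain of signal relative to DMSO vehicle baseline defines activity.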

[8] = read-out: Matrix Metallopeptidase 1 (MMP1), MMP1 (gene 4312); experiment: BSK_BF4T_MMP1: BioMAP Diversity Plus: BF4T Assay for Matrix Metallopeptidase 1 (MMP1) Biomarker Activity (AID 2284270); conditions: primary human bronchial epithelial cells with fibroblasts
In short: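 Co-culture of human bronchial epithelial cells and dermal fibroblasts; MMP-1 levels measured by ELISA 24 hours after chemical dosing, relative to DMSO. Cytotoxicity checked in parallel cultures by SRB total-protein staining.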

[9] = read-out: Matrix Metallopeptidase 3 (MMP3), MMP3 (gene 4314); experiment: BSK_BF4T_MMP3: BioMAP Diversity Plus: BF4T Assay for Matrix Metallopeptidase 3 (MMP3) Biomarker Activity (AID 2284271); conditions: primary human bronchial epithelial cells with fibroblasts
In short: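 Co-culture of human bronchial epithelial cells and dermal fibroblasts dosed 24 h; MMP-3 measured by ELISA, positive-direction fit versus DMSO. Cytotoxicity tracked by SRB total-protein staining (560 nm) in parallel cultures.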

[10] = read-out: Tissue plasminogen activator (tPA), PLAT (gene 5327); experiment: BSK_BF4T_tPA: BioMAP Diversity Plus: BF4T Assay for Tissue plasminogen activator (tPA) Biomarker Activity (AID 2284272); conditions: primary human bronchial epithelial cells with fibroblasts
In short: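 tPA level quantified by ELISA at 24 h post-treatment in bronchial epithelial/dermal fibroblast co-cultures, gain of signal scored against DMSO baseline. Parallel cultures stained with 0.1% SRB (560 nm) to flag overt cytotoxicity.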

[11] = read-out: Plasminogen Activator Inhibitor-1 (PAI1), SERPINE1 (gene 5054); experiment: BSK_BF4T_PAI1: BioMAP Diversity Plus: BF4T Assay for Plasminogen Activator Inhibitor-1 (PAI1) Biomarker Activity (AID 2284273); conditions: primary human bronchial epithelial cells with fibroblasts
In short: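 Co-culture of human bronchial epithelial cells and dermal fibroblasts exposed to compound for 24 h. PAI-1 measured by ELISA; activity fitted in positive direction versus DMSO. Parallel SRB staining assessed overt cytotoxicity.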

[12] = BSK_BF4T_SRB: Viability Assessment in the BioMAP Diversity Plus: BF4T Assay (AID 2284274); conditions: primary human bronchial epithelial cells with fibroblasts;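 as to AC50: total cell protein by sulforhodamine B staining as a cytotoxicity measure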
In short: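 Co-culture of human bronchial epithelial cells and dermal fibroblasts (BioMAP BF4T) exposed 24 h. Total protein by sulforhodamine B staining (0.1% SRB after 10% TCA fixation, 560 nm) in parallel cultures; fitted vs DMSO.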

[13] = read-out: urokinase Plasminogen Activator (uPA), PLAU (gene 5328); experiment: BSK_BF4T_uPA: BioMAP Diversity Plus: BF4T Assay for urokinase Plasminogen Activator (uPA) Biomarker Activity (AID 2284275); conditions: primary human bronchial epithelial cells with fibroblasts
In short: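 Co-culture of human bronchial epithelial cells and dermal fibroblasts; uPA quantified by ELISA 24 hours after dosing, fitted relative to DMSO. Parallel SRB total-protein staining assessed overt cytotoxicity.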

[14] = read-out: Matrix Metallopeptidase 9 (MMP9), MMP9 (gene 4318); experiment: BSK_BF4T_MMP9: BioMAP Diversity Plus: BF4T Assay for Matrix Metallopeptidase 9 (MMP9) Biomarker Activity (AID 2284276); conditions: primary human bronchial epithelial cells with fibroblasts
In short: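 Co-culture of human bronchial epithelial cells and dermal fibroblasts dosed for 24 h; MMP-9 quantified by ELISA and fitted upward versus DMSO. Cytotoxicity monitored in parallel cultures by SRB total-protein staining at the biomarker time point.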

[15] = read-out: Interleukin-8 (IL8), CXCL8 (gene 3576); experiment: BSK_IMphg_IL8: BioMAP Diversity Plus: IMphg Assay for Interleukin-8 (IL8) Biomarker Activity (AID 2284277); conditions: primary human endothelial cells with macrophages
In short: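 Co-culture of human venular endothelial cells and macrophages exposed to chemicals for 24 h; IL-8 quantified by ELISA and compared against the DMSO baseline, with SRB total-protein staining in parallel cultures for cytotoxicity.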

[16] = read-out: Intercellular Adhesion Molecule 1 (ICAM1), ICAM1 (gene 3383); experiment: BSK_BE3C_ICAM1: BioMAP Diversity Plus: BE3C Assay for Intercellular Adhesion Molecule 1 (ICAM1) Biomarker Activity (AID 2284278); conditions: primary human bronchial epithelial cells
In short: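 Measured by ELISA: ICAM-1 expressed by primary human bronchial epithelial cells 24 h after compound treatment, with upward-direction fitting versus DMSO vehicle.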

[17] = read-out: Interferon-inducible T-cell alpha chemoattractant (ITAC), CXCL11 (gene 6373); experiment: BSK_BE3C_ITAC: BioMAP Diversity Plus: BE3C Assay for Interferon-inducible T-cell alpha chemoattractant (ITAC) Biomarker Activity (AID 2284279); conditions: primary human bronchial epithelial cells
In short: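 ELISA read-out of I-TAC after 24 h chemical dosing of human lung primary bronchial epithelial cells; gain-of-signal fit vs DMSO baseline. Parallel SRB total-protein staining (0.1% SRB, 10% TCA fixation, 560 nm) assessed cytotoxicity.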

[18] = read-out: Interleukin-8 (IL8), CXCL8 (gene 3576); experiment: BSK_BE3C_IL8: BioMAP Diversity Plus: BE3C Assay for Interleukin-8 (IL8) Biomarker Activity (AID 2284280); conditions: primary human bronchial epithelial cells
In short: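 IL-8 signal gain, normalised to DMSO vehicle, was scored after a 24 h chemical exposure of primary human bronchial epithelial cells, with detection by ELISA.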

[19] = read-out: Epidermal growth factor receptor (EGFR), EGFR (gene 1956); experiment: BSK_BE3C_EGFR: BioMAP Diversity Plus: BE3C Assay for Epidermal growth factor receptor (EGFR) Biomarker Activity (AID 2284281); conditions: primary human bronchial epithelial cells
In short: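 Compound is added to human bronchial epithelial cells, cells incubate 24 h, then EGFR is detected by ELISA. Values reflect positive-direction fitting relative to DMSO.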

[20] = read-out: KRT18 (gene 3875); experiment: BSK_BE3C_Keratin818: BioMAP Diversity Plus: BE3C Assay for Keratin 818 Biomarker Activity (AID 2284282); conditions: primary human bronchial epithelial cells
In short: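 BE3C: human bronchial epithelial primary cells, 24 h exposure, Keratin 8/18 ELISA; DMSO = negative control/baseline; cytotoxicity by parallel SRB stain (0.1% SRB after 10% TCA fixation, 560 nm).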

Measured: AC50

O=C(O)C(F)(F)C(F)(F)C(F)(F)C(F)(F)C(F)(F)C(F)(F)C(F)(F)C(F)(F)F
inactive: [3] | [5] | [6] | [7] | [19]
active: [1] 48 µM and 48.7 µM | [2] 48.7 µM and 52.5 µM | [4] 51.6 µM and 55.1 µM | [8] 48.4 µM and 51.1 µM | [9] 47.4 µM and 55.2 µM | [10] 35.6 µM and 27.7 µM | [11] 47.5 µM and 46.2 µM | [12] 43.3 µM and 44 µM | [13] 50.3 µM and 54.7 µM | [14] 44.2 µM and 45.2 µM | [15] 15.8 µM and 5.94 µM | [16] 56.4 µM and 54.7 µM | [17] 49.1 µM and 56 µM | [18] 23.3 µM and 24.3 µM | [20] 30 µM and 47.6 µM

O=C(O)C(F)(F)C(F)(F)C(F)(F)C(F)(F)C(F)(F)F
inactive: [1] | [2] | [3] | [4] | [5] | [6] | [7] | [8] | [9] | [10] | [11] | [12] | [13] | [14] | [15] | [16] | [17] | [18] | [19] | [20]

O=S(=O)(O)C(F)(F)C(F)(F)C(F)(F)C(F)(F)C(F)(F)C(F)(F)F
active: [15] 22.9 µM
inactive: [1] | [2] | [3] | [4] | [5] | [6] | [7] | [8] | [9] | [10] | [11] | [12] | [13] | [14] | [15] | [16] | [17] | [18] | [19] | [20]

Oc1c(Cl)c(Cl)c(Cl)c(Cl)c1Cl
active: [3] 10.2 µM | [5] 6.05 µM | [6] 11.5 µM | [7] 9.53 µM

COc1ccc(O)c(C(C)(C)C)c1
inactive: [16] | [17] | [18] | [19] | [20]
